Measurements as given in PubChem BioAssay (NCATS).
Records with an inconclusive call do not appear. The call rests on the fitted dose curve; in most records, active means well fitted curve in either direction with a large enough effect (not every such curve was filed as active); inconclusive means small, poorly fitted or top-dose-only effect, or another doubt; inactive means flat fitted curve, though single readings scatter.

experiment: NFAT Signaling Pathway (AID 444); conditions: Jurkat NFAT-bla M1, carbachol, beta-lactamase ratio, 5 h; at 17.2 µM (top of the series) unless noted;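 further: carbachol stimulus at about its EC50 of 1 µM final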
Method in brief: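 Jurkat cells with NFAT-driven β-lactamase reporter and co-expressed M1 receptor, stimulated with carbachol (final 1 uM, ~EC50), compound titration, 5 h at 37 °C. CCF4 loaded 1 h at RT; 460/530 nm ratio gave %activity and AC50.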
On the % scale 0 is the no-effect control and ±100 the full control effect.

Activity change, negative = inhibition, inactive:
O=C1CCC(=O)N1CN(C(=O)c1ccco1)c1ccc(Cl)c(Cl)c1 -5.89%
Cn1c(=O)c2c3c(sc2n2c(SCC(N)=O)nnc12)CC(C(C)(C)C)CC3 (stereo not given) 19.6%
CCCc1cc(=O)oc2c(C)c(O)c(CN3CCCCC3)cc12 19.5%
Cc1ccccc1N1C(=O)C2ON(c3ccccc3)C(c3ccncc3)C2C1=O (stereo not given) 18.5%
c1ccc(Cc2nn[nH]n2)cc1 -3.11%
Cc1cc(=O)oc(C)c1C(=O)n1nc(C)c2c1C[C@@H]1[C@H]2C1(C)C -1.13%
CCCC1C(c2ccc(OC)cc2)C(C#N)(C#N)C2(C#N)CC1(N)NC2=O (stereo not given) -5.15%
CO[C@H]1C=CO[C@@]2(C)Oc3c(C)c(O)c4c(O)c(c(C=NN5CCN(C)CC5)c(O)c4c3C2=O)NC(=O)C(C)=CC=C[C@H](C)[C@H](O)[C@@H](C)[C@@H](O)[C@@H](C)[C@H](OC(C)=O)[C@@H]1C 18.4%
C=CCN1C(=O)CC(C(=O)NC)SC1=Nc1ccc(C(=O)OCC)cc1 (stereo not given) 16.7%
CC(=O)Nn1cnc2c(c1=O)C1(CCCC1)Cc1ccccc1-2 -0.355%
CC(=O)C1=C(O)C(=O)N(c2cccc(C(=O)O)c2)C1c1ccc(F)cc1 (stereo not given) 2.04%
CC(C)Cc1[nH]c(=O)c(C#N)c2c1CCCC2 2.23%
Cc1nc2c(c(=O)n1CC1CCCO1)c1nc3ccccc3nc1n2CCC(C)C (stereo not given) -6.4%
O=C1CCCN1c1ccc(S(=O)(=O)NCc2ccco2)cc1 -10.1%
CC(C)N1CCc2c(sc(N)c2C#N)C1 -22.4%
COCCCNc1nc2c(c(=O)n(C)c(=O)n2C)n1Cc1cccc(OC)c1 -4.82%
COc1c(O)ccc2cnn(-c3ccccc3C)c(=O)c12 -7.24%
Cc1cc(C)n(C(=O)CSc2nc3ccccc3o2)n1 -4.76%
c1csc(-c2nn3c(C4CCCCC4)nnc3s2)c1 -19.6%
CC1(C)Cc2c(c(-c3ccccc3)nc(N3CCCC3)c2C(N)=O)CO1 -18.8%
COc1ccc(CCNC2CC(C)N(C)CC2C)cc1OC (stereo not given) -14.9%
CCOC(=O)CSc1nc(N2CCOCC2)c2c(c1C#N)CC(C)(C)N(C)C2 -17.7%
Cc1cc(C)cc(-n2c3nc4ccccc4nc3c3c(=O)n(Cc4ccco4)cnc32)c1 -18.2%
CC(=O)C1=C(O)C(=O)N(c2cccc(C(=O)O)c2)C1c1ccccc1F (stereo not given) 3.23%
CCCCC(CCC(=O)Nc1ccc(C(=O)OC)cc1)C(=O)O (stereo not given) 7.48%
COc1ccc(C(=O)c2ccc(N3CCOCC3)cc2)c(OC)c1 13.3%
COc1ccc(Cn2c(CCCO)nc3ccccc32)cc1OC 3.22%
COc1ccc(/C(O)=C2/C(=O)C(=O)N(CCN(C)C)C2c2ccccn2)cc1OC (stereo not given) -3.03%
CCCCCOc1ccccc1C(=O)NCCCC(=O)O -1.98%
CC1CN(C2CCN(C(=O)COc3ccccc3)CC2)CC(C)O1 (stereo not given) -12.5%
Clc1ccccc1-c1nnc2sc(-c3ccco3)nn12 6.46%
Cn1c(OCc2cccnc2)nc2c1c(=O)n(Cc1ccc(Cl)cc1)c(=O)n2C 22%
O=C1C2ON(c3ccccc3)C(c3cccnc3)C2C(=O)N1c1ccccc1 (stereo not given) -5.72%
O=C(NCc1ccccn1)c1ccc(=O)oc1 -2.94%
CCc1cccc(C)c1N(C(=O)Cn1c(=O)[nH]c2ccccc21)C(C)COC (stereo not given) 17.7%
Cn1c(=O)[nH]c(=O)c2c1nc(N(CCO)Cc1ccccc1)n2Cc1ccccc1Cl -6.08%
O=C1C2ON(c3ccccc3)C(c3ccncc3)C2C(=O)N1c1ccccc1 (stereo not given) 3.71%
O=S(=O)(/C=C/c1ccccc1)Nc1ccc2c(c1)OCO2 -26.9%
Cc1cc(C)n(CC2CC(=O)N(c3ccc(C)c(Cl)c3)C2=O)n1 (stereo not given) 13.9%
CN1C(=O)C2(c3ccccc31)C1CCCC=C1C(C#N)=C(N)C2(C#N)C#N (stereo not given) -15.5%

experiment: Stat Signaling Pathway (AID 446); conditions: ME-180 SIE beta-lactamase reporter, IL-6 stimulated, 5 h; at 17.2 µM (top of the series) unless noted;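 further: ME-180 cervical cancer cells given 40 pM IL-6 alongside compound; SIE-controlled beta-lactamase reporter measured as 460/530 nm FRET emission ratio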
Method in brief: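 Screening format detects activators and inhibitors alike: ME-180 SIE-bla cells stimulated at 40 pM IL-6 for 5 hrs with compound, then dual-emission beta-lactamase read at 405 nm excitation.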

activity, negative = inhibition, inactive:
O=C1CCC(=O)N1CN(C(=O)c1ccco1)c1ccc(Cl)c(Cl)c1 11.1%
Cn1c(=O)c2c3c(sc2n2c(SCC(N)=O)nnc12)CC(C(C)(C)C)CC3 (stereo not given) 14%
CCCc1cc(=O)oc2c(C)c(O)c(CN3CCCCC3)cc12 10.7%
Cc1ccccc1N1C(=O)C2ON(c3ccccc3)C(c3ccncc3)C2C1=O (stereo not given) 1.29%
c1ccc(Cc2nn[nH]n2)cc1 8.05%
Cc1cc(=O)oc(C)c1C(=O)n1nc(C)c2c1C[C@@H]1[C@H]2C1(C)C -1.83%
CCCC1C(c2ccc(OC)cc2)C(C#N)(C#N)C2(C#N)CC1(N)NC2=O (stereo not given) -5.79%
CO[C@H]1C=CO[C@@]2(C)Oc3c(C)c(O)c4c(O)c(c(C=NN5CCN(C)CC5)c(O)c4c3C2=O)NC(=O)C(C)=CC=C[C@H](C)[C@H](O)[C@@H](C)[C@@H](O)[C@@H](C)[C@H](OC(C)=O)[C@@H]1C 1.14%
C=CCN1C(=O)CC(C(=O)NC)SC1=Nc1ccc(C(=O)OCC)cc1 (stereo not given) -3.3%
CC(=O)Nn1cnc2c(c1=O)C1(CCCC1)Cc1ccccc1-2 10.3%
CC(=O)C1=C(O)C(=O)N(c2cccc(C(=O)O)c2)C1c1ccc(F)cc1 (stereo not given) 4.06%
CC(C)Cc1[nH]c(=O)c(C#N)c2c1CCCC2 8.54%
Cc1nc2c(c(=O)n1CC1CCCO1)c1nc3ccccc3nc1n2CCC(C)C (stereo not given) -12.2%
O=C1CCCN1c1ccc(S(=O)(=O)NCc2ccco2)cc1 2.23%
CC(C)N1CCc2c(sc(N)c2C#N)C1 -5%
COCCCNc1nc2c(c(=O)n(C)c(=O)n2C)n1Cc1cccc(OC)c1 -3.35%
COc1c(O)ccc2cnn(-c3ccccc3C)c(=O)c12 25.4%
Cc1cc(C)n(C(=O)CSc2nc3ccccc3o2)n1 2.26%
c1csc(-c2nn3c(C4CCCCC4)nnc3s2)c1 20.7%
CC1(C)Cc2c(c(-c3ccccc3)nc(N3CCCC3)c2C(N)=O)CO1 0.41%
COc1ccc(CCNC2CC(C)N(C)CC2C)cc1OC (stereo not given) 4.89%
CCOC(=O)CSc1nc(N2CCOCC2)c2c(c1C#N)CC(C)(C)N(C)C2 1.11%
Cc1cc(C)cc(-n2c3nc4ccccc4nc3c3c(=O)n(Cc4ccco4)cnc32)c1 -16.9%
CC(=O)C1=C(O)C(=O)N(c2cccc(C(=O)O)c2)C1c1ccccc1F (stereo not given) 10.6%
CCCCC(CCC(=O)Nc1ccc(C(=O)OC)cc1)C(=O)O (stereo not given) 8.56%
COc1ccc(C(=O)c2ccc(N3CCOCC3)cc2)c(OC)c1 1.25%
COc1ccc(Cn2c(CCCO)nc3ccccc32)cc1OC -4.44%
COc1ccc(/C(O)=C2/C(=O)C(=O)N(CCN(C)C)C2c2ccccn2)cc1OC (stereo not given) -3.63%
CCCCCOc1ccccc1C(=O)NCCCC(=O)O 1.72%
CC1CN(C2CCN(C(=O)COc3ccccc3)CC2)CC(C)O1 (stereo not given) -1.27%
Clc1ccccc1-c1nnc2sc(-c3ccco3)nn12 0.557%
Cn1c(OCc2cccnc2)nc2c1c(=O)n(Cc1ccc(Cl)cc1)c(=O)n2C -15.9%
O=C1C2ON(c3ccccc3)C(c3cccnc3)C2C(=O)N1c1ccccc1 (stereo not given) 1.24%
O=C(NCc1ccccn1)c1ccc(=O)oc1 8.81%
CCc1cccc(C)c1N(C(=O)Cn1c(=O)[nH]c2ccccc21)C(C)COC (stereo not given) -1.06%
Cn1c(=O)[nH]c(=O)c2c1nc(N(CCO)Cc1ccccc1)n2Cc1ccccc1Cl -4.12%
O=C1C2ON(c3ccccc3)C(c3ccncc3)C2C(=O)N1c1ccccc1 (stereo not given) 1.91%
O=S(=O)(/C=C/c1ccccc1)Nc1ccc2c(c1)OCO2 -22.1%
Cc1cc(C)n(CC2CC(=O)N(c3ccc(C)c(Cl)c3)C2=O)n1 (stereo not given) -4.28%
CN1C(=O)C2(c3ccccc31)C1CCCC=C1C(C#N)=C(N)C2(C#N)C#N (stereo not given) -7.56%
